Test results reported in article PMC8384837, “Expanding the binding specificity for RNA recognition by a PUF domain”.

Legend:
Experiment in all cases: yeast three-hybrid, YBZ-1, SC-Leu-His + 0.5 mM 3-AT, 4 days
Conditions in all cases: tags: N-Gal4 AD-HA kept; label: inside an RPR1-promoter hybrid RNA with tandem MS2 sites; ssRNA
PUM1 PUF domain R3-VCE = PUM1 PUF domain R3-VCE (Homo sapiens, UniProt Q14671 828-1176, C935V;R936C;Q939E)
Method in brief: (§1)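 Pumilio-1 PUF domain libraries, randomized at the three base-contacting residues of each repeat, were co-expressed with matching RNA elements from a centromeric plasmid in strain YBZ-1, which carries a LexA–MS2 coat fusion and a HIS3 reporter. Transformants grew for four days on SC-Leu (input) or on SC-Leu-His + 0.5 mM 3-AT (selection), and the repeat regions were PCR-amplified and Illumina-sequenced. The interaction score is the log change in variant frequency from input to selection. That logarithm is base 2, with a pseudocount of 1 where a variant was absent.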

PUM1 PUF domain R1-HLR = PUM1 PUF domain R1-HLR (Homo sapiens, UniProt Q14671 828-1176, S863H;R864L;Q867R)
Method in brief: as §1

PUM1 PUF domain R8-RWQ = PUM1 PUF domain R8-RWQ (Homo sapiens, UniProt Q14671 828-1176, N1122R;Y1123W)
Method in brief: as §1

PUM1 PUF domain R5-SRL = PUM1 PUF domain R5-SRL (Homo sapiens, UniProt Q14671 828-1176, C1007S;Q1011L)
Method in brief: as §1

PUM1 PUF domain R4-EWG = PUM1 PUF domain R4-EWG (Homo sapiens, UniProt Q14671 828-1176, N971E;H972W;Q975G)
Method in brief: as §1

PUM1 PUF domain R6-LWR = target: T1, PUM1 PUF domain R6-LWR (Homo sapiens, UniProt Q14671 828-1176, N1043L;Y1044W;Q1047R)
T1 sequence: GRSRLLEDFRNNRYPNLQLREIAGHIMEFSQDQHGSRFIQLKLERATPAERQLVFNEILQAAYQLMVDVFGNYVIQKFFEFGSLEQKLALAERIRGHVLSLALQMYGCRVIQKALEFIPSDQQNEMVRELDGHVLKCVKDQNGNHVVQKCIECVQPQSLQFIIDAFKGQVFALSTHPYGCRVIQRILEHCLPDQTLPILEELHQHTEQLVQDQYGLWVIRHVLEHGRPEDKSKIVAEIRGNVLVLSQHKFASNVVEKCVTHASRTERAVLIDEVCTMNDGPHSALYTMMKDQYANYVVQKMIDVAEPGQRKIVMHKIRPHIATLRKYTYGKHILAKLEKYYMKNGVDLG
Method in brief: as §1

PUM1 PUF domain R8-SWK = PUM1 PUF domain R8-SWK (Homo sapiens, UniProt Q14671 828-1176, N1122S;Y1123W;Q1126K)
Method in brief: as §1

PUM1 PUF domain R8-IYV = PUM1 PUF domain R8-IYV (Homo sapiens, UniProt Q14671 828-1176, N1122I;Q1126V)
Method in brief: as §1

PUM1 PUF domain R8-MYR = PUM1 PUF domain R8-MYR (Homo sapiens, UniProt Q14671 828-1176, N1122M;Q1126R)
Method in brief: as §1

PUM1 PUF domain R3-GWF = PUM1 PUF domain R3-GWF (Homo sapiens, UniProt Q14671 828-1176, C935G;R936W;Q939F)
Method in brief: as §1

“GGCUAGAACUAGUGGAUCCCCCGGCGCCCGGCGGCUCGAGCCCGGGUAAGUGUAAGUAGUCUGCAUGCCGCCGGGCGCCAUGCCUGCAGGUCGACUCUAGAAAACAUG” was tested, and the binding signal (PUM1 PUF domain R3-VCE) was 3.08 log2 enrichment (interaction score).
In the case of “GGCUAGAACUAGUGGAUCCCCCGGCGCCCGGCGGCUCGAGCCCGGGUAAGUGUAAAUUGUCUGCAUGCCGCCGGGCGCCAUGCCUGCAGGUCGACUCUAGAAAACAUG”, the binding signal (PUM1 PUF domain R1-HLR) was 2.68 log2 enrichment (interaction score).
“GGCUAGAACUAGUGGAUCCCCCGGCGCCCGGCGGCUCGAGCCCGGGUAAGUGUAAAUAGUCUGCAUGCCGCCGGGCGCCAUGCCUGCAGGUCGACUCUAGAAAACAUG” was tested, and the binding signal (PUM1 PUF domain R8-RWQ) was 6.33 log2 enrichment (interaction score), the binding signal (PUM1 PUF domain R5-SRL) was 3.16 log2 enrichment (interaction score) and the binding signal (PUM1 PUF domain R3-VCE) was 2.11 log2 enrichment (interaction score). For the same sequence, the binding signal (PUM1 PUF domain R4-EWG) was 3.6 log2 enrichment (interaction score), the binding signal (PUM1 PUF domain R6-LWR) was 5.05 log2 enrichment (interaction score) and the binding signal (PUM1 PUF domain R8-SWK) was 5.34 log2 enrichment (interaction score). The binding signal (PUM1 PUF domain R8-IYV) was 2.36 log2 enrichment (interaction score), the binding signal (PUM1 PUF domain R8-MYR) was 4.65 log2 enrichment (interaction score) and the binding signal (PUM1 PUF domain R3-GWF) was 5.35 log2 enrichment (interaction score).
For “GGCUAGAACUAGUGGAUCCCCCGGCGCCCGGCGGCUCGAGCCCGGGUAAGUGUACAUAGUCUGCAUGCCGCCGGGCGCCAUGCCUGCAGGUCGACUCUAGAAAACAUG”, the binding signal (PUM1 PUF domain R4-EWG) was 1.12 log2 enrichment (interaction score).
In the case of “GGCUAGAACUAGUGGAUCCCCCGGCGCCCGGCGGCUCGAGCCCGGGUAAGCGUAAAUAGUCUGCAUGCCGCCGGGCGCCAUGCCUGCAGGUCGACUCUAGAAAACAUG”, the binding signal (PUM1 PUF domain R8-RWQ) was 5.71 log2 enrichment (interaction score), the binding signal (PUM1 PUF domain R8-IYV) was 2.44 log2 enrichment (interaction score) and the binding signal (PUM1 PUF domain R8-MYR) was 4.58 log2 enrichment (interaction score).
“GGCUAGAACUAGUGGAUCCCCCGGCGCCCGGCGGCUCGAGCCCGGGUAAGUGUUAAUAGUCUGCAUGCCGCCGGGCGCCAUGCCUGCAGGUCGACUCUAGAAAACAUG” was tested, and the binding signal (PUM1 PUF domain R5-SRL) was 2.41 log2 enrichment (interaction score).
With “GGCUAGAACUAGUGGAUCCCCCGGCGCCCGGCGGCUCGAGCCCGGGUAAGUGUAAAUCGUCUGCAUGCCGCCGGGCGCCAUGCCUGCAGGUCGACUCUAGAAAACAUG” the binding signal (PUM1 PUF domain R1-HLR) was 3.24 log2 enrichment (interaction score).
